Compound activity as filed in PubChem BioAssay.
Sampled rows, rich in hits. Any-hit rate of the full collection: about 3.9%.
PLK1 PBD inh – PLK1 (human) polo-box domain binding inhibition; P53350; Plk1 PBD binding of FITC phosphopeptide, fluorescence polarization; AID 720504; Potency, µM, usual class: inhibitors; actives 2.8% (n = 360,000); note: series mostly up to about 57 µM; nearly all actives have a fitted effect of over 65% in size
Target sequence (P53350 whole entry, looked up, the tested form may be a part): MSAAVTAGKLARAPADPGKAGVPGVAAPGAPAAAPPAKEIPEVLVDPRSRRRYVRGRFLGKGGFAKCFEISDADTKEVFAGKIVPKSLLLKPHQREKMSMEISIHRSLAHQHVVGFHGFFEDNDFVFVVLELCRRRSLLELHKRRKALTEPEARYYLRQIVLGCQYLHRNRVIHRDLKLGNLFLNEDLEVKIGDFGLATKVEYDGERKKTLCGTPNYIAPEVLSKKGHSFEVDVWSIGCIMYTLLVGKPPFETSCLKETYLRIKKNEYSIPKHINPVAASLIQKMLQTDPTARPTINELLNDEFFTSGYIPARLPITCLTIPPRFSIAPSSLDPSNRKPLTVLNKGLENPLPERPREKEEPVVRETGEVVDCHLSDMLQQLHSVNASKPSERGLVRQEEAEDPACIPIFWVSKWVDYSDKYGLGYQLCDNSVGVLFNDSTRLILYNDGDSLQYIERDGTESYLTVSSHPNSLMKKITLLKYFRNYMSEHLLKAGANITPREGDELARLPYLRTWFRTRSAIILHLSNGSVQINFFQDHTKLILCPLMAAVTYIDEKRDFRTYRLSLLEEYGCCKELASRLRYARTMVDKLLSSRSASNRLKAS
BRCA1 expr act – BRCA1 expression activation; MCF7-BRCA1-FFLuc reporter, luminescence, 48 h; response scale: scaled: vehicle 0%, 10 µM genistein 100%; Potency, µM (top dose mostly 46.1 µM), usual class: activators; actives 1.1% (n = 380,000); note: nearly all actives have a fitted effect of over 80% in size
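Luminescence from a BRCA1-driven firefly luciferase in MCF7 cells was read after 48 h compound exposure at 37 C. Data normalized against DMSO and a 10microM genistein activation control, then curve-fitted across the titration.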
VDR inhibitor – inhibitors of human vitamin D receptor; VDR-SRC2-3 peptide fluorescence polarization, 2 h; Potency, µM, hits mostly inhibitors; P11473; AID 504847; actives 0.93% (n = 400,000)
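FP read-out; VDR + SRC2-3 coactivator peptide; 23 nl compound by pintool; 2 h RT incubation; reagents held at 4 deg C, protected from light.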
Tb PFK block – T. brucei PFK enzyme inhibition | O15648 | T. brucei PFK, ADP-Glo luminescence | Potency, µM (highest dose often 57.5 µM), hits mostly inhibitors | actives 0.17% (n = 330,000); note: nearly all actives have a fitted effect of over 60% in size
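Luminescent ADP detection (ADP-Glo, two-step: ATP depletion then ADP-to-ATP conversion for luciferase) reported PFK activity after 45 min room-temperature reaction of 1.25 nM enzyme with 0.5 mM F6P and 0.1 mM ATP at pH 8.0.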
Each line names hits and unclear results; the compound was inactive in the other large screens. Calls come from the whole dose curve; as a rule, active = well fitted curve in the direction sought with a large enough effect; inconclusive = small, poorly fitted or top-dose-only effect, or another doubt; inactive = no such curve, though single readings can be large; an effect the other way counts as inactive or inconclusive.

C=CCn1cccc(C(=O)Nc2ccc(SC)cc2)c1=O	none
COc1cc(C(=O)Nc2nnc(CC(C)C)s2)c([N+](=O)[O-])cc1OC	none
O=C(C1CC1)N(CCN(Cc1ccccc1)C(=O)C1CC1)Cc1ccccc1	PLK1 PBD inh 26.7µM
CC(C)[C@@H](CO)NC(=O)c1ccc2c3n(nc2c1)-c1ccc(Cl)cc1CO3	BRCA1 expr act 3.98µM
CC(C)N(Cc1ccccc1)C(=O)CN1C(=O)NC2(CCOc3ccccc32)C1=O (stereo not given)	none
CCOc1ccc(-n2c(N)c(C(=O)NCc3cccnc3)sc2=S)cc1	PLK1 PBD inh 26.7µM
CCOC(=O)CSC1=C(C#N)C(c2ccc(Cl)cc2)C(C(=O)OC)C(=O)N1 (stereo not given)	PLK1 PBD inh 23.8µM
Cc1ncc(C(=O)Nc2ccccc2)[nH]1	BRCA1 expr act 2.8µM (no result: Tb PFK block)
Cc1cc(N2CCCCC2)nc(SCC(=O)c2ccccc2)n1	BRCA1 expr act 10µM
O=C(Nc1ccc(F)cc1)C(c1cccc(F)c1)N1CCN(c2cccc(C(F)(F)F)n2)CC1 (stereo not given)	none (no result: BRCA1 expr act, VDR inhibitor, Tb PFK block)
CCOCCc1nnc(NC(=O)c2cccc(F)c2)s1	PLK1 PBD inh 27µM
O=C(CN1C(=O)/C(=C/c2ccco2)SC1=S)Nc1ccc(O)c(C(=O)O)c1	PLK1 PBD inh inconclusive
CCCS(=O)(=O)c1ncc(Cl)c(C(=O)Nc2ccc(S(=O)(=O)Nc3ncccn3)cc2)n1	PLK1 PBD inh inconclusive, VDR inhibitor 22.4µM
O=C(NCC1CC1)c1ccc2c3n(nc2c1)-c1ccc(Cl)cc1CO3	BRCA1 expr act 2.51µM (no result: Tb PFK block)
CC1=C(C(=O)N(C)C)CC(CC(=O)NCc2cccs2)C(=O)N1Cc1ccc(F)cc1 (stereo not given)	none (no result: VDR inhibitor, Tb PFK block)
O=C(CCn1c2c(c3ccccc31)CCCC2)NNC(=O)c1ccc([N+](=O)[O-])cc1	none
Cc1nc(SCC(=O)c2ccccc2)n[nH]1	PLK1 PBD inh 26.7µM, VDR inhibitor 50.1µM, Tb PFK block inconclusive
CCOc1ccc(NC(=O)NCc2cccnc2)cc1	PLK1 PBD inh 26.7µM
CC(C)(C)NC(=O)C(c1c[nH]c2ccccc12)N(C(=O)Cn1nnc(-c2ccc(F)cc2)n1)c1cccc(O)c1 (stereo not given)	PLK1 PBD inh 27µM, VDR inhibitor inconclusive
COc1ccc2c(CNCc3ccco3)c(C(=O)O)n(Cc3cccc(F)c3)c2c1	none (no result: PLK1 PBD inh, BRCA1 expr act, Tb PFK block)
N=C1N(c2ccccc2)C(=S)C(=Nc2ccccc2)N1c1ccccc1	PLK1 PBD inh 27µM, VDR inhibitor 8.9µM (no result: Tb PFK block)
Cc1ccc(NC(=O)c2nc(S(=O)(=O)Cc3ccccc3C)ncc2Cl)cc1C	PLK1 PBD inh 26.7µM, VDR inhibitor inconclusive
CC(C)(C)S(=O)(=O)/C(C#N)=N/Nc1ccc(S(C)(=O)=O)cc1	PLK1 PBD inh 21µM
CC(C)c1nnc(NC(=O)CN2C(=O)c3ccccc3C2=O)s1	none
CN1C(=O)N(C)c2ccc(Br)c3cccc1c23	PLK1 PBD inh 30µM, VDR inhibitor inconclusive
COc1cc(C(=O)O/N=C(\N)c2ccncc2)cc(OC)c1OC	none
CN(C)CCN(C(=O)c1ccc2ccccc2c1)c1nc2cc3c(cc2s1)OCCO3	none
CCOc1ccccc1NC(=O)CSc1ccc2nnc(CCNS(=O)(=O)c3ccccc3)n2n1	none (no result: PLK1 PBD inh, BRCA1 expr act, Tb PFK block)
Cc1cc(OC(C)C(=O)NCc2ccncc2)c2c(C)cc(=O)oc2c1 (stereo not given)	PLK1 PBD inh inconclusive
C/C(=C\C(=O)Nc1nccs1)c1ccccc1	BRCA1 expr act 8.9µM (no result: Tb PFK block)
CCOc1ccc(N2C(=O)CC(N3CCN(c4ccccc4OC)CC3)C2=O)cc1 (stereo not given)	none
COc1ccc(S(=O)(=O)c2c(SC)nn(CC(=O)Nc3ccc(C)c(Cl)c3)c2N)cc1	none (no result: PLK1 PBD inh, Tb PFK block)
O=C(/C=C/c1ccccc1)c1cc(Br)ccc(=O)c1O	PLK1 PBD inh 27µM, VDR inhibitor 22µM
COc1ccc(Br)cc1S(=O)(=O)N1CCCC1	PLK1 PBD inh 3µM
CCNc1nc(N)c(C(=O)c2ccc(Cl)s2)s1	BRCA1 expr act 5.01µM
CC(=O)N(c1ccc2oc(=O)sc2c1)S(=O)(=O)c1cccc2cccnc12	VDR inhibitor inconclusive
CC(C)CCNC(=O)c1cccc(C(=O)NCCC(C)C)c1	PLK1 PBD inh 24µM
CC(=O)N1CCN(c2ccc(NC(=O)c3ccc(Cl)cc3)cc2)CC1	none
O=C(Nc1nccs1)c1ccc(Br)o1	BRCA1 expr act inconclusive
O=C(O)c1ccc2c(c1)N(Cc1ccccc1)C(=O)c1ccccc1S2=O (stereo not given)	PLK1 PBD inh 27µM
CCOC(=O)c1cccc(NC(=O)CC(c2cc(OC)c(OC)c(OC)c2)N2Cc3ccccc3C2=O)c1 (stereo not given)	none (no result: PLK1 PBD inh, Tb PFK block)
COC(=O)/C=C\C(C#N)(C#N)N=Cc1ccc(OC)cc1	PLK1 PBD inh 9.5µM, VDR inhibitor 13µM (no result: Tb PFK block)
Cc1ccc(NC(=O)c2sc3nc(CCl)[nH]c(=O)c3c2C)c(C)c1	PLK1 PBD inh inconclusive, BRCA1 expr act 11.2µM
Cc1ccccc1Cn1cnc2c(nnn2Cc2ccc(F)cc2)c1=O	VDR inhibitor 89.1µM
COc1ccc(CNc2nc(-c3c(C)noc3C)nc3ccccc23)c(OC)c1	none (no result: PLK1 PBD inh, BRCA1 expr act, Tb PFK block)
O=c1c2c3c(sc2nc2n1CCCCC2)CCCC3	PLK1 PBD inh 26.7µM, BRCA1 expr act 4.47µM
Cc1ccc([C@@H]2CC=C(C(=O)O)[C@H](c3ccc(Cl)cc3)N2S(=O)(=O)c2ccc(C)cc2)cc1	PLK1 PBD inh inconclusive
CC(=O)N(c1ccc2oc(=O)sc2c1)S(=O)(=O)c1cccs1	PLK1 PBD inh inconclusive, VDR inhibitor 89.1µM
CCCC[C@@H]1C=C(C(=O)O)[C@H](c2ccc(Cl)c(Cl)c2)N1S(=O)(=O)c1ccc(C)cc1	PLK1 PBD inh 29.9µM, VDR inhibitor inconclusive
CC(C)(C)S(=O)N1Cc2cc(=O)n(Cc3ccccc3)c(CCO)c2[C@@H]1CCO (stereo not given in full)	none (no result: Tb PFK block)
COc1ccc(Cl)cc1Nc1ncnc2c1nc1n2CCCC1	none (no result: PLK1 PBD inh, BRCA1 expr act, Tb PFK block)
O=C(CSc1ccc(F)cc1)NC1CCCCC1	BRCA1 expr act 11.2µM
O=C(O)CCc1ccc(-c2ccccc2)n1CC(=O)O	none
Cc1cc(NC(=O)CCCS(=O)(=O)c2nc(-c3cccs3)cc(C(F)(F)F)n2)no1	PLK1 PBD inh inconclusive, VDR inhibitor 17.8µM
COc1ccc(CNC(=O)c2ccc3ccccc3n2)cc1	none
CC1(c2nnnn2Cc2ccccc2)CCC(=O)N1Cc1cccnc1 (stereo not given)	none (no result: VDR inhibitor, Tb PFK block)
COc1ccccc1Nc1nc(-c2cccnc2)cs1	BRCA1 expr act 10µM
C#CC(C)(C)NC(=O)c1ccc(-c2ccccc2F)cc1	BRCA1 expr act 12.6µM
CC1=C(C(=O)OC(C)C)C2(O)C(=O)c3ccccc3C2(O)N1 (stereo not given)	PLK1 PBD inh inconclusive, VDR inhibitor inconclusive
CC(=O)c1cc(NC(=O)c2ccccc2)c(=O)oc1C	PLK1 PBD inh inconclusive
CC(=O)N1c2ccc(S(=O)(=O)NCC3CCC(C(=O)NC4CCCCC4C)CC3)cc2CC1C (stereo not given)	PLK1 PBD inh 27µM
CC(=O)c1cccc(NC(=O)Cn2c(=O)oc3cc(S(=O)(=O)NCc4ccccc4)ccc32)c1	none (no result: PLK1 PBD inh, BRCA1 expr act, Tb PFK block)
CCSc1nnc(-c2sc3nnc(-c4ccccc4)c(-c4ccccc4)c3c2N)o1	PLK1 PBD inh 15µM
CC(C(=O)Nc1ccc(C(=O)O)c(O)c1)N1C(=O)/C(=C\c2ccco2)SC1=S (stereo not given)	PLK1 PBD inh 9.47µM, Tb PFK block inconclusive
